Assay results from PubChem BioAssay (NCI).
About 83,000 compounds went through this panel and 20% of them were active in at least one assay; those are over-represented in the sample as a whole.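 Results are percent growth after 48 hours of single-concentration exposure. 100 means growth as in untreated cells, lower positive values show inhibition; negative values down to -100 show cell death.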 Values without a mark were called inactive. The source made the active and inactive calls. Rule for the calls: active = growth percent below 10; inactive = the rest.

What was measured:
Assay in all cases: NCI-60 one-dose screen, 48 h (100 = growth as untreated, 0 = no growth, -100 = all killed)
Conditions in all cases: 10 µM unless noted
NCI-H23 lung = test system: NCI-H23 lung
NCI-H226 lung = test system: NCI-H226 lung
NCI-H322M lung = test system: NCI-H322M lung
HOP-62 NSCLC = test system: HOP-62 NSCLC
NCI-H460 lung = test system: NCI-H460 lung
HOP-92 NSCLC = test system: HOP-92 NSCLC
NCI-H522 lung = test system: NCI-H522 lung
A549/ATCC NSCLC = test system: A549/ATCC NSCLC
786-0 renal = test system: 786-0 renal
COLO 205 colon = test system: COLO 205 colon

| Compound | growth (NCI-H23 lung) | growth (NCI-H226 lung) | growth (NCI-H322M lung) | growth (HOP-62 NSCLC) | growth (NCI-H460 lung) | growth (HOP-92 NSCLC) | growth (NCI-H522 lung) | growth (A549/ATCC NSCLC) | growth (786-0 renal) | growth (COLO 205 colon) |
| --- | --- | --- | --- | --- | --- | --- | --- | --- | --- | --- |
| O=C(CCCCCCNC(=O)C(O)(O)C(F)(F)F)Nc1ncc(-c2ccc(Br)cc2)s1 | -16% (active) | 4.5% (active) | 12.2% | -6.49% (active) | 0.631% (active) | -23.3% (active) | -44.9% (active) | -15.2% (active) | 14.9% | -55.9% (active) |
| COc1ccc(-c2cnc(NC(=O)CCCCCCNC(=O)C(O)(O)C(F)(F)F)s2)cc1 | -9.04% (active) | 5.81% (active) | 8.73% (active) | 1.79% (active) | 0.915% (active) | -25.4% (active) | -41.4% (active) | -12.5% (active) | 14.9% | -70.8% (active) |
| C#C[C@]1(O)CC[C@H]2[C@@H]3CC=C4c5sc(Nc6cccc(F)c6)nc5CC[C@]4(C)[C@H]3CC[C@@]21C | 27.8% | 43.6% | 53.7% | 33.4% | 24.3% | 61.3% | 31.7% | 32.6% | 2.62% (active) | -9.5% (active) |
| COc1ccc(C(C)=C(c2ccc(OCCN(C)C)cc2)c2ccc(OCCN(C)C)cc2)cc1 | -13.7% (active) | -7.67% (active) | -2.39% (active) | -15.8% (active) | -14.8% (active) | -43.6% (active) | -60.1% (active) | -3.07% (active) | -88.5% (active) | -73% (active) |
| NCCNC(=O)c1cccc(COc2ccccc2NC(=O)c2cc(Cl)c(Cl)[nH]2)c1 | 98.1% | 96.4% | 102% | 104% | 104% | 107% | 104% | 98.6% | 90.3% | 113% |
| CS(=O)(=O)c1ccc(/C(=N/N=C(N)N)c2ccc(Cl)cc2)cc1 | 95.4% | 95.5% | 94.9% | 85.1% | 99.1% | 57.2% | 77.4% | 99.2% | 88.5% | 91.5% |
| CNC(=O)c1cc(-n2ccc3cc(NC(=O)Nc4ccc(N5CCN(C)CC5)c(C(F)(F)F)c4)ccc32)ccn1 | 88.6% | 96.4% | 85.4% | 75.6% | 60% | 71.1% | 101% | 68.2% | -13.7% (active) | 90.8% |
| Clc1cccc(/C=N/Nc2nc(N/N=C/c3cccc(Cl)c3)nc(N3CCCCC3)n2)c1 | 97.8% | 82% | 101% | 104% | 96.5% | 108% | 88.3% | 86.3% | 95.2% | 102% |
| CN1CCC[C@]2(C)[C@H]3CC[C@@H]4[C@@H]5[C@H]6OC[C@@]5(CCC6(C)C)CC[C@@]4(C)[C@]3(C)CC[C@H]2C1(C)C | 91% | 93.2% | 87.8% | 94.2% | 1.69% (active) | 50.6% | 96.3% | 71.7% | 84.4% | -8.01% (active) |
| Nc1ncc(-c2ccc3ncnc(NCc4ccccc4)c3c2)cn1 | 55.4% | 33.9% | 8.77% (active) | 35.7% | 44.7% | 8.86% (active) | 23.8% | 41.3% | 31.3% | 69.3% |
| COc1cc(OC)cc(-c2cc(-c3c[nH]c4ccccc34)nc(-c3c[nH]c4ccccc34)c2C#N)c1 | 104% | 87.3% | 105% | 96.3% | 103% | 95% | 92.1% | 98.5% | 105% | 110% |
| CN1CCN(Cc2ccc(NC(=O)c3cncc(C#Cc4cnc5ccc(OCCCS(C)(=O)=O)nn45)c3)cc2C(F)(F)F)CC1 | -50.9% (active) | -60.1% (active) | -16.6% (active) | -47.7% (active) | -64.1% (active) | -27.3% (active) | -76% (active) | -9.65% (active) | -16% (active) | -66.9% (active) |
| COc1cc(/C=C2/C(=O)Nc3ccc(Cl)cc32)ccc1OCc1ccc(Cl)cc1 | 81.2% | 95.7% | 89.3% | 92.1% | 70.5% | 88.3% | 87.9% | 84.9% | 100% | 93.4% |
| Cc1ccccc1N1CCN(C2=C(Cl)C(=O)c3ncccc3C2=O)CC1 | 38.1% | 94.2% | 89.9% | 59.5% | 53.1% | 118% | -28% (active) | 99.6% | 91% | 31.8% |
| N#Cc1c(-c2cccs2)cc(-c2cnccn2)nc1SCC(=O)N/N=C/c1ccccc1 | 40.8% | 50.8% | 63.5% | 31.1% | 17% | 42.3% | 67.3% | 46.8% | 17.9% | 66.2% |
| CCOC(=O)c1c(NC(=O)c2cccc(C(F)(F)F)c2)sc2c3c(ccc12)OCN(C)C3 | 83.6% | 77.8% | 18% | -87.6% (active) | -75.9% (active) | 15.2% | -15% (active) | -77.7% (active) | -71.9% (active) | -57.6% (active) |
| CC(C)(C)OC(=O)Nc1ccc(-c2cccc(Oc3ccc4nnc(Cl)n4n3)c2)cc1 | 69.7% | 66.4% | 101% | 104% | 82.4% | 42.3% | 64.9% | 85.6% | 81.9% | 88.5% |
| Cc1ccc([C@H]2c3[nH]c4ccccc4c3C[C@H]3C(=O)N(CCCCCCC(=O)NO)CC(=O)N23)s1 | 77.6% | 94% | 67.4% | 68% | 57.3% | 51.2% | 41.1% | 85.5% | 89.3% | 67.9% |
| Cn1cc(C2=C(c3coc4cc(Br)ccc34)C(=O)NC2=O)c2ccccc21 | 86.8% | 74.8% | 82.2% | 71% | 98.6% | 93.4% | 72% | 71.6% | 83.7% | 71.3% |
| CC1=C(C)C(=O)C(Nc2cccc(C(=O)OC(C)(C)C)c2)=C(Cl)C1=O | 92.4% | 91.3% | 99.5% | 103% | 99.8% | 56.4% | 81.7% | 90.4% | 96.5% | 118% |
| O=S(=O)(NCCCNc1nccc(-c2[nH]c(-c3ccccc3)nc2-c2ccc(F)c(O)c2)n1)c1cccc2ccccc12 | 64.9% | 68% | 98.2% | 76.8% | 35.5% | 32.6% | 64% | 52.4% | 59.8% | 111% |
| COc1ccc(-c2c3c(cn2Cc2cccc(OC)c2)-c2oncc2CCC3)cc1 | 105% | 85% | 103% | 102% | 98.9% | 74.2% | 96.3% | 98.9% | 103% | 95.2% |
| Clc1ccc2[nH]cc(-c3cncn3CCc3ccc4c(c3)OCO4)c2c1 | 62.9% | 56.8% | 75.5% | 85.5% | 81.6% | 9.07% (active) | 69.2% | 73.2% | 73.7% | 80.5% |
| C#Cc1nc(/C=C/CCCCCCC(=O)NO)cs1 | -34.2% (active) | 87.6% | 85.2% | 73.4% | 51.8% | -52.3% (active) | -61.4% (active) | 61.6% | -87.8% (active) | 81.8% |
| CCOC(=O)C(=O)Nc1ccc2c(ccn2C(=O)c2cccc(F)c2)c1 | 95.8% | 97.2% | 93.8% | 95.9% | 100% | 78.9% | 96.1% | 102% | 97.6% | 108% |
| Cc1cc2nc(C(Cl)Cl)nc(-c3ccc(S(=O)(=O)N(C)C)cc3)n2n1 | 44.4% | 71.8% | 69.3% | 32.8% | 27.5% | 50% | 76.9% | 37% | 94.5% | 25.2% |
